The nature of experiment [1]: NCI Yeast Anticancer Drug Screen. Data for the rad50 strain (AID 155).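 Further: 0% = growth of vehicle-only cultures of the same strain.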 The note with it: S. cerevisiae rad50 strain growth inhibition; at 50.0 µM; active compounds read high. The method in brief:
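A DNA repair-deficient yeast mutant serves as the test organism; compound-induced growth inhibition is calculated against vehicle-treated cells.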

Experiment [2] can be described thus: NCI Yeast Anticancer Drug Screen. Data for the mec2-1 strain (AID 157). The note with it: S. cerevisiae mec2-1 strain, at 50.0 µM, active compounds read high. The method in brief:
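mec2-1 yeast strain, carrying an alteration in DNA damage repair or cell cycle control, was exposed to compounds; growth inhibition was measured relative to vehicle-treated controls.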

Experiment [3] in a line: NCI Yeast Anticancer Drug Screen. Data for the sgs1 mgt1 strain (AID 161).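 Further: 0% = growth of cultures given vehicle only.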 The note with it: S. cerevisiae sgs1 mgt1 strain, at 50.0 µM, active compounds read high. A digest of the protocol:
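Percent growth inhibition was derived by comparing compound-exposed mutant yeast with vehicle-exposed cultures. The strain carries alterations in DNA damage repair.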

Experiment [4] is described as follows: NCI Yeast Anticancer Drug Screen. Data for the cln2 rad14 strain (AID 165).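 Further: 0% = growth equal to vehicle treated cultures.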 The note with it: S. cerevisiae cln2 rad14 strain, at 50.0 µM, active compounds read high. The method in brief:
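Yeast carrying cln2 and rad14 alterations (cell cycle control and DNA damage repair) were exposed to compounds. Growth inhibition was measured against vehicle-treated controls.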

Experiment [5] can be described thus: NCI Yeast Anticancer Drug Screen. Data for the bub3 strain (AID 167). The note with it: S. cerevisiae bub3 mutant strain, at 50.0 µM, active compounds read high. The method in brief:
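Inhibition values come from growth of compound-treated mutant yeast normalised to vehicle-treated controls.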

Experiment [6] can be described thus: NCI Yeast Anticancer Drug Screen. Data for the mlh1 rad18 strain (AID 175). The note with it: S. cerevisiae mlh1 rad18 strain growth inhibition; at 50.0 µM; active compounds read high. The method in brief: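 Growth inhibition of the yeast strain was measured after compound exposure and expressed relative to vehicle-treated controls. The strain carries defined defects in DNA damage repair.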

Molecules are shown by their SMILES. Several values for one entry are separate records, joined by “and”; a condition that tells them apart may be missing. Equal values may be shown once. This is part of a sample that, as a whole, favours compounds with a hit. Of some 79,000 tested, about 15% had one in any assay. Unmarked numbers belong to inactive results. Activity calls are given as the source filed them. No stated cut-off is given here; in the data, active means growth inhibition above about 70%; inactive means the rest.

For the compound `[CH3][Sn]([CH3])([n]1cnc2ccccc21)[n]1cnc2ccccc21`, the growth inhibition is 0.85% in experiment [1]; 9.9% in experiment [2]; 12.2% in experiment [3]; -4.85% in experiment [4]; 0.1% in experiment [5]; -3.45% in experiment [6].
In the case of `CC(C)CCC(=O)OC1CCC2(C)C(=CCC3C4CCC(=O)C4(C)CCC32)C1` (configuration not stated), the growth inhibition was 3.35% in experiment [1]; 12.1% in experiment [2]; 5.35% in experiment [3]; -18.7% in experiment [4]; -1.9% in experiment [5]; 13.2% in experiment [6].
As to `[C-]#[O+].[C-]#[O+].[C-]#[O+].[Mo].c1ccc([PH+](CC[As](c2ccccc2)c2ccccc2)CC[As](c2ccccc2)c2ccccc2)cc1`, the growth inhibition in experiment [1] was 11.4%; in experiment [2], 9.45%; in experiment [3], 21.1%; in experiment [4], 19.2%; in experiment [5] it was 6.7%; in experiment [6], 28.9%.
With `O=P(Oc1ccccc1)(Oc1ccccc1)N(CCCl)CCCl`, the growth inhibition was 0.2% in experiment [1]; 9.55% in experiment [2]; -8.35% in experiment [3]; -11.9% in experiment [4]; -19.2% in experiment [5]; -37.6% in experiment [6].
For the compound `N#CS.N=C=S.N=C=S.[Cu+2].[NH2-].[NH2-].[NH2-].[NH2-].c1ccc2ncccc2c1`, the growth inhibition in experiment [1] is -10.4%; in experiment [2], -16.6%; in experiment [3] it was -24.2%; in experiment [4] it was 26.2%; in experiment [5], -9.6%; in experiment [6] it was -12.5%.
Regarding `O=C(O)COc1ccc(Cl)cc1Cl` (tested in a mixture with another compound), the growth inhibition in experiment [1] was -0.5%; in experiment [2], -3.35%; in experiment [3], 14.7%; in experiment [4] it was -19.1%; in experiment [5], -9.5%; in experiment [6] it was -0.9%.
As for `Nc1nc(N)c2cnnn2n1`, the growth inhibition in experiment [1] is 18.1%; in experiment [2], -13.2%; in experiment [3], 17.3%; in experiment [4] it was 11.9%; in experiment [5], 4.05%; in experiment [6], 20.8%.
For the compound `CCOP(=O)(OCC)C(F)(F)CC1CCCCC1`, the growth inhibition was -17.1% in experiment [1]; -25.6% in experiment [2]; -19.4% in experiment [3]; -59% in experiment [4]; 26.2% in experiment [5]; -9.85% in experiment [6].
Take `CCCCN1CCC2(CC1)COCc1ccccc12`: the growth inhibition in experiment [1] is 57.2%; in experiment [2], 34.3%; in experiment [3], 42%; in experiment [4], 28.7%; in experiment [5] it was 54.9%; in experiment [6], 44.1%.
Take `O=C(O)C(C(=O)O)P(=S)(S)c1ccccc1` (configuration not stated): the growth inhibition is -2.1% in experiment [1]; 8.6% in experiment [2]; -2.75% in experiment [3]; 1.15% in experiment [4]; 35.3% in experiment [5]; 14.5% in experiment [6].
For `CC1([N+](=O)[O-])COP(=O)(OP2(=O)OCC(C)([N+](=O)[O-])CO2)OC1` (configuration not stated), the growth inhibition in experiment [1] is 29.8%; in experiment [2], 10.2%; in experiment [3], 28.9%; in experiment [4], 26.6%; in experiment [5], 3.85%; in experiment [6], 20%.
For the compound `NC(=O)NNC(=O)C(Cl)(Cl)Cl`, the growth inhibition in experiment [1] was -0.45%; in experiment [2] it was -8.55%; in experiment [3], 5.6%; in experiment [4] it was -63.3%; in experiment [5] it was -4.65%; in experiment [6] it was -14.2%.
With `CCC1(CC)COP(=S)(S)OC1`, the growth inhibition in experiment [1] was 10.8%; in experiment [2], -17.8%; in experiment [3] it was -16.9%; in experiment [4] it was 10.1%; in experiment [5], -3.5%; in experiment [6] it was -3.2%.
Take `CCCCCCC[CH2][Sn][CH2]CCCCCCC.Nc1ncnc2c1ncn2C1OC(CO)C2[OH+][OH+]C21` (configuration not stated): the growth inhibition in experiment [1] was 19.9%; in experiment [2], 5.45%; in experiment [3] it was 9.35%; in experiment [4] it was -4%; in experiment [5], 2.3%; in experiment [6], 11.8%.
As to `Nc1ccccc1C(=O)Oc1ccccn1`, the growth inhibition is 7.45% in experiment [1]; 8.9% in experiment [2]; -0.8% in experiment [3]; 13.6% in experiment [4]; -8.85% in experiment [5]; 6.35% in experiment [6].
With `COC(=O)c1nc(-c2ccc3c(n2)C(=O)C(N)=C(OC)C3=O)c(N)c(-c2ccc(OC)c(OC)c2O)c1C`, the growth inhibition in experiment [1] was 58%; in experiment [2], 7.25%; in experiment [3] it was 36.1%; in experiment [4] it was 26.2%; in experiment [5] it was 23.2%; in experiment [6], 47.5%.
Turning to `COc1ccc2nc3cc(Cl)ccc3c(NCCCSCCCl)c2n1`, the growth inhibition was 95.4% (active) in experiment [1]; 80% (active) in experiment [2]; 94.3% (active) in experiment [3]; 78.4% (active) in experiment [4]; 71.3% (active) in experiment [5]; 92.2% (active) in experiment [6].
On to `O=S(=O)(O)c1ccc(CBr)cc1`, for which the growth inhibition was -27.6% in experiment [1]; -27.6% in experiment [2]; 0.6% in experiment [3]; -36.4% in experiment [4]; -3.5% in experiment [5]; -6.85% in experiment [6].
Regarding `COc1cc(CC[N+](C)(C)C)cc(OC)c1OC`, the growth inhibition was 4.95% in experiment [1]; 6.1% in experiment [2]; 7.85% in experiment [3]; 25.2% in experiment [4]; 9.5% in experiment [5]; 34.7% in experiment [6].
Take `CCN1CC2(CO)CCC(OC)C34C5CC6C(OC)CC(O)(C5C6OC)C(O)(C(OC)C23)C14` (configuration not stated): the growth inhibition in experiment [1] was 1.95%; in experiment [2], -16.6%; in experiment [3] it was 2.7%; in experiment [4] it was 9%; in experiment [5] it was -12.6%; in experiment [6], 6.75%.
Regarding `Cc1cccc(NC(=O)CCl)c1`, the growth inhibition is 1.65% in experiment [1]; -23.4% in experiment [2]; 10.8% in experiment [3]; -4.6% in experiment [4]; 21.9% in experiment [5]; 19.8% in experiment [6].
As for `C1CC2CCC(N3CCCC3)C(C1)C21OCCO1` (configuration not stated), the growth inhibition in experiment [1] was 11.3%; in experiment [2] it was 9.75%; in experiment [3], 5.05%; in experiment [4] it was -3.2%; in experiment [5], 6.45%; in experiment [6], -8.9%.
Regarding `CC[N+]1(CC)CC[N+](CC)(CC)CC1`, the growth inhibition in experiment [1] was 22.9%; in experiment [2], -49%; in experiment [3], 25.8%; in experiment [4], -9.05%; in experiment [5], -0.9%; in experiment [6], 16.4%.
On to `[Co].[NH2-].[NH2-].[NH2-].[NH2-].[NH2-].[NH2-]`, for which the growth inhibition in experiment [1] was -5% and 8.1%; in experiment [2] it was -15.3% and 9.05%; in experiment [3], -5.4% and 6.25%; in experiment [4], -19.8% and 10.1%; in experiment [5], 2.3% and 23.4%; in experiment [6] it was -2.9% and -5.85%.
For `O=C(O)c1cc(CCl)ccc1O`, the growth inhibition was -0.05% in experiment [1]; -7.95% in experiment [2]; -15.7% in experiment [3]; -14% in experiment [4]; 4.75% in experiment [5]; -1.7% in experiment [6].
With `O=C(CN1CCOCC1)c1ccc2ccccc2c1`, the growth inhibition in experiment [1] was 10.1%; in experiment [2], 2.05%; in experiment [3], 8.4%; in experiment [4] it was -14.4%; in experiment [5], 17%; in experiment [6], 9.85%.
Regarding `O=C1NC(=O)C(=C2C(=O)COC2=O)C(=O)N1`, the growth inhibition in experiment [1] was -4.4%; in experiment [2], -16.6%; in experiment [3], -13.8%; in experiment [4] it was -1.7%; in experiment [5], -2.8%; in experiment [6], -19.5%.
Take `O=[N+]([O-])C(CO)CCC(CO)[N+](=O)[O-]` (configuration not stated): the growth inhibition was -6.6% in experiment [1]; -14% in experiment [2]; -3.9% in experiment [3]; -18.8% in experiment [4]; -15.7% in experiment [5]; -15.5% in experiment [6].
For `CCOC(=O)CC(=Nc1cc(C)on1)N(CC)CC`, the growth inhibition in experiment [1] was 0.95%; in experiment [2], -19.2%; in experiment [3], 6.3%; in experiment [4], 9.95%; in experiment [5], -9.75%; in experiment [6], -17.1%.
On to `Cc1coc2c1CCC(C)C2` (configuration not stated), for which the growth inhibition in experiment [1] is -6.65%; in experiment [2], -24.8%; in experiment [3], -5.5%; in experiment [4], 1.55%; in experiment [5], 1.65%; in experiment [6], -5.9%.
Turning to `O=C(CP(=O)(O)O)NC(CC(=O)OCc1ccccc1)C(=O)OCc1ccccc1` (configuration not stated), the growth inhibition in experiment [1] is 12.8% and 33%; in experiment [2], 7.65% and -0.7%; in experiment [3] it was 16.9% and 20.3%; in experiment [4], 14.9% and 12.6%; in experiment [5], 2.05% and 1.2%; in experiment [6], -3.4% and 3.45%.
On to `CN(C(=[Se])[Se]C(=[Se])N(C)C1CCCCC1)C1CCCCC1`, for which the growth inhibition in experiment [1] was 19.4%; in experiment [2], 5%; in experiment [3], 8.35%; in experiment [4], 18.4%; in experiment [5], 0.4%; in experiment [6], 12.6%.
In the case of `CCC(C)(C)OC(=O)CCl`, the growth inhibition in experiment [1] was -0.25%; in experiment [2] it was 1.25%; in experiment [3], 7.8%; in experiment [4] it was 5.2%; in experiment [5], 36.7%; in experiment [6], -5.15%.
Consider `NC1C[S][Sn][O]C1=O` (configuration not stated), for which the growth inhibition is 14.2% in experiment [1]; 14.3% in experiment [2]; 3.2% in experiment [3]; -21.4% in experiment [4]; 4.9% in experiment [5]; 14.6% in experiment [6].
As to `CN(C)C(=O)Oc1c(Cl)cccc1Cl`, the growth inhibition in experiment [1] is 28.4%; in experiment [2], 24.4%; in experiment [3], 5.65%; in experiment [4], 10.5%; in experiment [5] it was 36.8%; in experiment [6] it was 14.1%.
Take `CN(C)P1(=S)NCC(C(C)(C)C)CO1` (configuration not stated): the growth inhibition was 10.2% in experiment [1]; -40.1% in experiment [2]; -10.9% in experiment [3]; 11.2% in experiment [4]; 18.5% in experiment [5]; -43.4% in experiment [6].
Regarding `NC(=O)C(Cl)(Cl)CCl`, the growth inhibition in experiment [1] was 14.7%; in experiment [2] it was -34.5%; in experiment [3], -12.4%; in experiment [4], 1.5%; in experiment [5], -2.5%; in experiment [6] it was 6.65%.
